Source: PubChem
Shown are actives, neighbours in structure and some others; about 4.8% of the full set was active somewhere.
DAX1 inh-1: DAX1 (NR0B1) inhibitors on StAR promoter, primary screen, cell-based, luminescence, SF-1 (NR5A1), full-length DAX-1; 370,000 tested, 1.1% active; HEK293T StAR-luciferase reporter, SF-1/DAX-1 repression relief; inhibition, % at 6.8 µM; AID 652010, 2013;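 active means inhibition above the mean over all tested compounds plus 3 SD, cut at about 3.6% in these data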;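 further: 0% = DAX-1 cells with DMSO and 100% = cells lacking DAX-1 with DMSO; higher inhibition means more luminescence from relief of DAX-1 repression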
hcDAF-12 act: H. contortus DAF-12 nuclear receptor activators, primary screen, cell-based, luminescence, HEK293, lit1-tk-luc reporter; AID 652067, 2013; activation, % at 6.8 µM; 370,000 tested, 1.4% active; HEK293 hcDAF-12 lit1-tk-luc reporter; 0% DMSO, 100% Δ7-dafachronic acid;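 active means activation above the mean of all tested compounds plus 3 SD, cut at about 5.5% in these data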;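 further: 100% = response to 3 µM Δ7-dafachronic acid high control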
SMARCA2 act: SMARCA2 (BRM) function activators, primary screen, cell-based, luminescence, high throughput; MG213 cells, MMTV-luciferase reporter, dexamethasone, overnight; 370,000 tested, 1% active; activation, % at 9.1 µM; in the data active means activation above about 7.8%;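 further: 0% = vehicle wells and 100% = reference activator wells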
DAX1 inh-2: DAX1 (NR0B1) inhibitors, primary screen, cell-based, HEK293, Gal4-DAX1, luciferase luminescence; Nuclear receptor subfamily 0 group B member 1 (Homo sapiens), P51843; HEK293 Gal4-DAX1 luciferase reporter; inhibition, % at 6.75 µM; 340,000 tested, 0.99% active; AID 504766, 2011;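 active means inhibition above the mean over all tested compounds plus 3 SD, cut at about 4.2% in these data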;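 further: 0% = DAX1-transfected cells with DMSO and 100% = empty-vector control cells with DMSO; inhibition shows as a rise in luminescence from relieved DAX1 repression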
Target sequence (P51843 207-470 limits assumed): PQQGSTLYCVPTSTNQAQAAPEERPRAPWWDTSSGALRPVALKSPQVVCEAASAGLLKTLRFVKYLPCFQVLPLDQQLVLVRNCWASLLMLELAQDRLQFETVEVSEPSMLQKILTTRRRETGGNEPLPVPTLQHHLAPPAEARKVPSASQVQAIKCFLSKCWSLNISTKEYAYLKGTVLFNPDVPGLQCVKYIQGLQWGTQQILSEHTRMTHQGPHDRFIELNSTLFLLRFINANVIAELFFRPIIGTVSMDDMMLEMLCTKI
ssDAF-12 act: S. stercoralis DAF-12 nuclear receptor activators, primary screen, cell-based, luminescence, HEK293, GRIP1 co-expression, lit1-tk-luc; 370,000 tested, 1% active; HEK293 ssDAF-12/GRIP1 lit1-tk-luc reporter; % of 3 µM dafachronic acid response; Nuclear hormone receptor DAF-12 (Strongyloides stercoralis); activation, % at 6.8 µM;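 active means activation above the mean over all tested compounds plus 3 SD, cut at about 0.9% in these data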;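 further: 0% = DMSO-only wells and 100% = 3 µM delta7-dafachronic acid wells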
hgDAF12 agonist: H. glycines DAF-12 receptor agonists, primary screen, cell-based, luminescence, HEK293, GAL4 fusion, UAS-luciferase; activation, % at 6.8 µM; AID 687014, 2013; 370,000 tested, 1.8% active; HEK293 GAL4-hgDAF12 UAS-luciferase reporter, agonist luminescence; normalized to butyrate control; Nuclear hormone receptor DAF-12 (Heterodera glycines), GAL4 fusion;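 active means activation above a cutoff set at the mean of all screened compounds plus 3 SD, cut at about 10% in these data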;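 further: 0% = DMSO wells and 100% = sodium butyrate wells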
Numbers without * were called inactive; nt = no result given.

SMILES | DAX1 inh-1 | hcDAF-12 act | SMARCA2 act | DAX1 inh-2 | ssDAF-12 act | hgDAF12 agonist
C[C@H]1[C@@H](OC(=O)NCc2ccccc2Cl)CC[C@@]23CCCN2C(=O)CCC[C@@H]13 | nt | -1.4 | nt | nt | -1.9 | 1.5
CN(C(=O)[C@@H]1CC=C[C@@H]2CCN(C3CCCCC3)C(=O)[C@@H]21)c1ccccc1 | nt | -0.6 | nt | nt | -1.1 | 1.1
COC(=O)c1ccc(COc2ccc(CNCc3ccc(Cl)cc3)cc2)cc1 | -0.4 | 1.4 | 5.7 | 1.1 | -0.6 | 11.7*
CCc1nnc(NC(=O)c2cccc(OC)c2)s1 | 3.9* | 2.8 | 6.7 | 0.5 | -0.3 | 6.3
O=[N+]([O-])c1ccc(N/N=C/c2cccs2)nc1 | 0.5 | 3.0 | 5.4 | 6.0* | -0.7 | 11.1*
O=C(N[C@H](C(=O)N1CCC[C@H]1C(=O)NC1CCCC1)C1CCCCC1)C1CCCC1 | -0.3 | -1.0 | -0.2 | nt | -1.2 | 1.4
C/C(=N\Nc1ccc(C(F)(F)F)cn1)c1ccncc1 | 4.0* | -0.3 | 3.3 | -0.3 | -1.1 | 4.0
COC(=O)c1c(-c2ccccc2)csc1NC(=O)c1ccco1 | 2.9 | -0.5 | 5.7 | -0.1 | -1.0 | 10.8*
CN(C)CC(=O)N[C@H]1C[C@@H]2O[C@@H](CO)CC[C@@H]2O[C@@H]1CCc1ccc(C2=CCCCC2)cc1 | 0.8 | -1.0 | -1.3 | nt | -1.5 | -1.1
c1cc(SSc2ccncc2)ccn1 | -0.2 | -0.8 | -1.1 | 0.1 | -0.5 | 0.0
CC(=O)Nc1ccc(NC(=S)Nc2ccccc2)cc1 | 0.3 | 1.1 | -0.2 | 0.1 | -1.0 | -1.6
CCC(C)NC(=O)Cn1cc(S(=O)(=O)N2CCCC2)c(S(=O)(=O)N2CCCC2)c1 (stereo not drawn) | -0.3 | -1.9 | 0.0 | 0.9 | -0.8 | 3.3
Fc1ccccc1Cn1ccc2ccc(-c3ccc4ccn(Cc5ccccc5F)c4c3)cc21 | -1.1 | -1.9 | 1.6 | nt | -1.1 | 3.4
COC(=O)CCC(=O)OC1(C)C(=O)C=C2C=C(C3CC3)N(CCc3c[nH]c4ccccc34)C=C2C1=O (stereo not drawn) | -0.1 | 6.3* | 0.9 | 0.3 | -0.3 | 1.0
CN1CCC(N[C@@H](Cc2c[nH]c3ccccc23)C(=O)NCCCc2ccccc2)(C(=O)NCCc2c[nH]c3ccccc23)CC1 | nt | 6.3* | nt | nt | -0.8 | 3.4
O=C(NC1CCCC1)[C@@H]1CCCN1C(=O)[C@@H](NC(=O)N1CCOCC1)C1CCCCC1 | 0.3 | 0.7 | -2.4 | nt | -0.9 | -2.6
Cn1c(=O)c(C(=O)NNC(=O)c2ccc(Br)cc2)c(O)c2ccccc21 | -0.3 | 3.6 | -1.5 | 4.5* | -0.2 | -0.4
COc1ccc(Cc2nnc(-c3cccc(C)c3)o2)cc1OC | nt | nt | nt | -1.3 | nt | nt
CCCCN(C)C(=O)c1ccc2c(c1)NC(=O)C(C)(C)O2 | -0.7 | -1.1 | -3.0 | nt | -0.9 | 2.5
O=C(NNC(=O)c1ccccn1)c1ccc(OC(F)F)cc1 | 0.5 | 2.2 | 1.9 | 1.1 | -0.7 | 4.0
COCCN1C(=O)C2=C(C1=O)C1N(C)c3ccccc3[C@@]13C[C@@H](CO)N(S(=O)(=O)c1ccc(OC)cc1)C3=N2 (stereo partly drawn) | 0.3 | -4.5 | 0.9 | nt | -1.7 | -0.7
CCOc1ccc(C(=O)Cc2ccccc2)cc1 | 1.0 | 2.1 | 2.2 | 2.4 | 1.1* | 11.6*
COc1ccc(C(=O)C(=NNc2ccccc2)c2ccc(OC)cc2)cc1 | -3.8 | -1.2 | -3.5 | -2.2 | -0.6 | -2.8
O=S1(=O)c2ccccc2-c2c(nnn2CC2CCCCC2)CN1C1CC1 | 0.8 | 0.1 | -4.1 | nt | -1.4 | -3.1
CN(C)c1ccc(N=Nc2cccc(F)c2)cc1 | 2.8 | 5.6* | 5.2 | 1.3 | 1.4* | 11.0*
SMILES | DAX1 inh-1 | hcDAF-12 act | SMARCA2 act | DAX1 inh-2 | ssDAF-12 act | hgDAF12 agonist
c1ccc(N2CCN(c3nccn4ccnc34)CC2)nc1 | 4.0* | 4.7 | 1.3 | nt | 0.6 | 9.7
CCCCCCCCNS(=O)(=O)CC1NCc2cc(F)ccc21 (stereo not drawn) | 0.5 | 0.9 | -4.1 | nt | -0.9 | 2.6
O=C(CCCOc1ccccc1)Nc1nc2ccccc2[nH]1 | 1.6 | 4.0 | -1.3 | 2.5 | -1.3 | 11.8*
N/C(=N\OC(=O)c1ccc(Cl)cc1Cl)c1ccc(Cl)cc1 | -0.1 | 2.2 | 0.1 | 4.2 | 0.0 | 2.3
COc1ccc(Nc2nc(-c3ccc(OC)cc3)cs2)cc1 | 1.4 | 1.4 | 0.4 | 1.7 | -1.3 | 11.6*
Cc1ccc(NC(=O)c2cnn(-c3ccccc3)c2C)c(C)c1 | 1.0 | 1.9 | 4.4 | 1.9 | -0.3 | 7.3
CC(C)OCC(O)CN1CCN(CCN2C(=O)c3cccc4cccc(c34)C2=O)CC1 (stereo not drawn) | -0.1 | -1.1 | 2.6 | 0.8 | -0.9 | 3.1
CC(C(=O)Nc1cccnc1)C1Sc2ccccc2NC1=O (stereo not drawn) | -0.3 | 6.0* | 0.4 | 1.3 | -0.6 | 2.5
CCCCCCCCN1C(=O)[C@@H](CC(=O)N2CCCC2)C[C@@]2(C(=O)OC)C1=C[C@H](C(C)C)O[C@@H]2C1CC1 | -1.4 | 0.0 | -2.6 | nt | -0.8 | -0.2
COC(=O)c1c(-c2ccccc2)c[nH]c1C | 0.3 | -1.1 | 5.8 | 4.8* | -0.5 | -1.1
CCCC/C=C1/[C@@H](c2ccc(Cl)cc2)N(Cc2ccc3c(c2)OCO3)C2=N[C@@H](c3ccccc3)CC(=O)N21 | -0.5 | -2.1 | -4.1 | nt | -1.3 | 0.3
Nc1ccc(-c2cnc(-c3ccc(N)cc3)nc2)cc1 | 1.8 | 4.5 | 1.9 | -3.4 | 0.6 | 10.5*
CCC(=O)Nc1ccc2c(c1)Cc1cc([N+](=O)[O-])ccc1-2 | 0.5 | 0.1 | 2.2 | 1.3 | -1.0 | 11.0*
COc1ccc(NC(=O)Nc2ccc(Br)c(C)c2)cc1 | 1.4 | -1.2 | -2.5 | 4.9* | -1.8 | 2.1
Cc1ccccc1CN1[C@@H](C)[C@H](c2ccccc2)Oc2cccc(N3CCCC3)c2S1(=O)=O | 1.6 | 1.3 | -4.8 | nt | -1.2 | 0.6
Cc1cc(C)c(NC(=O)C2CCCN2C)c(C)c1 (stereo not drawn) | -0.2 | 0.8 | 0.3 | 8.0* | -0.9 | 1.6
O=C(NCCc1ccccc1)c1ccc(NS(=O)(=O)c2ccc3[nH]c(=O)[nH]c3c2)cc1 | 3.8* | 0.0 | 0.8 | 1.6 | -0.7 | 6.1
CCCCN(CCCC)S(=O)(=O)c1ccc(C(=O)Nc2nnc(CSC)o2)cc1 | 0.2 | -0.6 | -3.9 | 4.2* | -0.2 | -1.8
CCOC(=O)C(=O)Nc1nnc(CCc2ccccc2)s1 | 0.2 | -0.6 | 7.8* | 0.5 | -1.4 | 0.3
CC(=O)c1ccc(NC(=O)CSc2nc(N3CCOCC3)nc(N3CCOCC3)n2)cc1 | 4.1* | 4.0 | 0.8 | 0.8 | -0.3 | 3.7
Cc1cc(N2O[C@]34C=C[C@]25C[C@@H](O)CC[C@]5(C)C3CC[C@]2(C)[C@@H]([C@H](C)/C=C/[C@H](C)C(C)C)CC[C@H]24)no1 (stereo partly drawn) | 1.1 | 4.7 | 0.8 | -0.5 | 1.0* | 2.9
